Assay results as given in the supplement of paper PMC12067093, “Discovery and optimisation of a covalent ligand for TRIM25 and its application to targeted protein ubiquitination” (Chemical Science, 2025).
The full data set covers some 21,000 targets. This sample favours those with the largest changes.

Tests used:
[1] = target: SARS_P49591_431_VEFVHMLNATMCATTR (UniProt P49591); assay: probe-labelled cysteine peptide fold change vs DMSO (competition) (log2 fold change); higher = less target engagement (more negative = stronger competition); conditions: THP-1, incubation time: 4 h
[2] = target: SLFN11_Q7Z7L1_842_VVQLSDACDMLGDHIVLDSVRR (UniProt Q7Z7L1); assay: as above; conditions: THP-1, incubation time: 4 h
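Note: competitive chemoproteomic profiling in live THP-1 cells with an iodoacetamide desthiobiotin (IA-DTB) probe, comparing probe-labelled peptide intensities in compound-treated cells against DMSO-treated controls.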

UniProt Q7Z7L1, sequence (Q7Z7L1 whole entry, looked up): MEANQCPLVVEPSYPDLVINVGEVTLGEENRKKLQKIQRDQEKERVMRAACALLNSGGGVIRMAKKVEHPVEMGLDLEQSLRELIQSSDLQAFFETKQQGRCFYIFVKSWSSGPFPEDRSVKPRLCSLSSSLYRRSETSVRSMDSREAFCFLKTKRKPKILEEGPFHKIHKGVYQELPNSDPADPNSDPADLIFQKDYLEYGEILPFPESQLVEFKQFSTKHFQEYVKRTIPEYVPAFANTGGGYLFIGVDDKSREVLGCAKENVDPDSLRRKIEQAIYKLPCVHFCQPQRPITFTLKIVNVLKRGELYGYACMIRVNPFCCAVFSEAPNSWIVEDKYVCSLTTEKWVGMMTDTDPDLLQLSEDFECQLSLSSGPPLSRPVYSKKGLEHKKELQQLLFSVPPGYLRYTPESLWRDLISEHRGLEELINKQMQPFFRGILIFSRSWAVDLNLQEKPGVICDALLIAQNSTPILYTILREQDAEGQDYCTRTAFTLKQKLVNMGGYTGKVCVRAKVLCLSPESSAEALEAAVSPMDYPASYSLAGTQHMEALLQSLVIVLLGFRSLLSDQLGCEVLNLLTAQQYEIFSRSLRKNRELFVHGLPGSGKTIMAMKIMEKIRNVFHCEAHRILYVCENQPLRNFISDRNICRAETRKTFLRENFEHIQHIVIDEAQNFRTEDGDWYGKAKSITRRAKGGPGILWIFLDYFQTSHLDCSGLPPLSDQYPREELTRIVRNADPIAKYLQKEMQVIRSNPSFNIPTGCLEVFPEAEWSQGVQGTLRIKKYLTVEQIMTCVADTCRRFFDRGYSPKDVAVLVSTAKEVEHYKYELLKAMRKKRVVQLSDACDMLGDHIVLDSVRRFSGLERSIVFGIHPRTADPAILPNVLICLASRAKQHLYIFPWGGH
UniProt P49591, sequence (P49591 whole entry, looked up): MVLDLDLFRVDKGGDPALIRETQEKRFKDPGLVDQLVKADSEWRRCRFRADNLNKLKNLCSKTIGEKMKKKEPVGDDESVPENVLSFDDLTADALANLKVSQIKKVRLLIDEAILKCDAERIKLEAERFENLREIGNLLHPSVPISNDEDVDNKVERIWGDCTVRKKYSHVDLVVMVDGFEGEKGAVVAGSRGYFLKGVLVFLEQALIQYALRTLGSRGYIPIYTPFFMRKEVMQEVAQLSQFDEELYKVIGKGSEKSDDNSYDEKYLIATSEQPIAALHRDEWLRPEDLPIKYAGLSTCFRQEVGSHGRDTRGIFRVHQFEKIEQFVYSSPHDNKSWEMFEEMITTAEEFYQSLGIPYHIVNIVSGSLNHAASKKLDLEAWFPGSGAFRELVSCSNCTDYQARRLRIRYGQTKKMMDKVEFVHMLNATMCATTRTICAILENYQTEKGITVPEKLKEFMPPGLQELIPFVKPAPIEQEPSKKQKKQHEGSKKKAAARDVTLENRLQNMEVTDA

Compound: CC1Cc2ccccc2N1C(=O)C1CCCN(C(=O)CCl)C1 (mixture of isomers) [TRIM25 ligand 11 (diastereomer mixture)]
- probe-labelled cysteine peptide fold change ([1]; 10 µM): 0.102
- probe-labelled cysteine peptide fold change ([1]; 50 µM): 0.113
- probe-labelled cysteine peptide fold change ([2]; 10 µM): 0.174
- probe-labelled cysteine peptide fold change ([2]; 50 µM): 0.0323
